Data from the supplement of paper PMC6135742.
Where a name gives a salt, the structure may show the parent alone. ± gives the standard deviation of the averaged measurements. The full ranking holds about 2,600 compounds; the median of “MBP+ mature oligodendrocyte number relative to DMSO vehicle control” is about -0.34, and the highest 2% start at about 13. The full list was thinned out, with the highest values kept by preference.

test system: jimpy (Plp1 jimpy) mouse iPSC-derived oligodendrocyte progenitor cells; test: MBP+ mature oligodendrocyte number relative to DMSO vehicle control (SDs above negative control mean); higher = more surviving jimpy oligodendrocytes (rescue); details: 10 µM; 3 days
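Also: 10 µM single dose with 3-day oligodendrocyte differentiation.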

Structure (SMILES) | MBP+ mature oligodendrocyte number
O=C(/C=C/c1ccc(CN(CCO)CCc2c[nH]c3ccccc23)cc1)NO [LAQ824 (Dacinostat)] | < -6.7
CC(C)(C)[N+]([O-])=Cc1ccc(S(=O)(=O)O)cc1S(=O)(=O)O | 2.35
CC(C)c1cc(-c2ccc(F)c3ccccc23)nc(N)n1 | 6.85
Nc1ccc2ncnc(NCCc3ccc(Oc4ccccc4)cc3)c2c1 | < -6.35
N#C/C(=C1/SC[C@@H](c2ccc(Cl)cc2Cl)S1)n1ccnc1 [Luliconazole] | 19.8
CC(=O)OCC(=O)[C@@]1(O)CC[C@H]2[C@@H]3CCC4=CC(=O)CC[C@]4(C)[C@H]3C(=O)C[C@@]21C [Cortisone acetate] | -0.164
CC(=O)O[C@]1(C(C)=O)CC[C@H]2[C@@H]3C=C(Cl)C4=CC(=O)[C@@H]5C[C@@H]5[C@]4(C)[C@H]3CC[C@@]21C [Cyproterone acetate] | 3.38
CC(=O)O[C@]1(C(C)=O)CC[C@H]2[C@@H]3C[C@H](C)C4=CC(=O)CC[C@]4(C)[C@H]3CC[C@@]21C [Medroxyprogesterone acetate] | 16.5
CC(=O)S[C@@H]1CC2=CC(=O)CC[C@]2(C)[C@H]2CC[C@@]3(C)[C@@H](CC[C@@]34CCC(=O)O4)[C@H]12 [Spironolactone] | 1.84 ± 1.7
CC(=O)O[C@]1(C(C)=O)CC[C@H]2[C@@H]3C=C(Cl)C4=CC(=O)[C@@H]5C[C@@H]5[C@]4(C)[C@H]3CC[C@@]21C [Cyproterone Acetate] | 21.5
CC(=O)O[C@]1(C(C)=O)CC[C@H]2[C@@H]3C[C@H](C)C4=CC(=O)C=C[C@]4(C)[C@@]3(F)[C@@H](O)C[C@@]21C [Fluorometholone Acetate] | 10.3
CC(=O)OCC(=O)[C@@]1(O)CC[C@H]2[C@@H]3CCC4=CC(=O)CC[C@]4(C)[C@H]3C(=O)C[C@@]21C [Cortisone 21-acetate] | -0.825
CC(=O)O[C@]1(C(C)=O)CC[C@H]2[C@@H]3C=C(C)C4=CC(=O)CC[C@]4(C)[C@H]3CC[C@@]21C [Megestrol Acetate] | 15.4
C[C@]12CCC(=O)C=C1CC[C@@H]1[C@@H]2CC[C@@]2(C)[C@H]1CC[C@]2(O)C(=O)CO [Cortexolone] | 0.431
CC(C)CCN1c2nc(Nc3cc(F)c(O)c(F)c3)ncc2N(C)C(=O)C1C (stereo unspecified) | < -6.01
O=C(O)CP(=O)(O)O [Phosphonoacetic acid] | -0.64
O=C(O)c1cc(=O)c2c(Cl)cc(Cl)cc2[nH]1 [5,7-Dichlorokynurenic acid] | -0.544
COC(=O)C1=CO[C@@H](O)[C@@H]2C(CO)=CC[C@H]12 [Genipin] | 3.27 ± 0.9
C=CC(=O)Nc1cccc(Nc2nc(Nc3ccc(Oc4ccnc(C(=O)NC)c4)cc3)ncc2F)c1 | -6.27
CN1CCN(C(=O)c2cc3cc(Cl)ccc3[nH]2)CC1 | 1.14
N[C@@H](CC(=O)N1CCn2c(nnc2C(F)(F)F)C1)Cc1cc(F)c(F)cc1F [Sitagliptin phosphate monohydrate] | 0.184

Structure (SMILES) | MBP+ mature oligodendrocyte number
NCCOc1cc(C(=O)Nc2cc(OCCN)c3ccccc3n2)nc(C(=O)Nc2cc(OCCN)c3ccccc3n2)c1 [Pyridostatin trifluoroacetate salt] | -3.78
COc1ccccc1CN[C@H]1CCCN[C@H]1c1ccccc1 | -0.711
CSc1c(C)c(SC)n2ccncc12 [Oltipraz metabolite M2] | -2.35
CC(C)NC[C@H](O)COc1ccc(CCOCC2CC2)cc1 [Levobetaxolol HCl] | 9.7
CN(C)C(=O)Nc1cccc(-c2ccc(N(C)C)cc2)c1 [Atglistatin] | 6.21
COc1cc2c[n+](C)c3c4cc5c(cc4ccc3c2cc1OC)OCO5 [Nitidine chloride] | < -4.47
N#CC1(c2ccc(NC(=O)c3cccnc3NCc3ccncc3)cc2)CCCC1 [Apatinib] | 2.86
CN(C/C=C/C#CC(C)(C)C)Cc1cccc2ccccc12 [Terbinafine] | 1.87
CN(C/C=C/C#CC(C)(C)C)Cc1cccc2ccccc12 [Terbinafine HCl] | 4.54
CN(Cc1ccc(C(C)(C)C)cc1)Cc1cccc2ccccc12 [Butenafine HCl] | 21.1
COc1ccc(CNCc2cccc3ccccc23)cc1 | -1.56
CCC(=O)O[C@]1(C(=O)CCl)[C@@H](C)C[C@H]2[C@@H]3CCC4=CC(=O)C=C[C@]4(C)[C@@]3(F)[C@@H](O)C[C@@]21C [Clobetasol propionate] | 12.8
CCC(=O)OCC(=O)[C@@]1(OC(=O)CC)[C@@H](C)C[C@H]2[C@@H]3CCC4=CC(=O)C=C[C@]4(C)[C@@]3(Cl)[C@@H](O)C[C@@]21C [Beclomethasone dipropionate] | 7.8
CCC(=O)O[C@]1(C(=O)SCF)[C@H](C)C[C@H]2[C@@H]3C[C@H](F)C4=CC(=O)C=C[C@]4(C)[C@@]3(F)[C@@H](O)C[C@@]21C [Fluticasone propionate] | 8.9
CCC(=O)O[C@]1(C(=O)CCl)[C@@H](C)C[C@H]2[C@@H]3C[C@H](F)C4=CC(=O)C=C[C@]4(C)[C@@]3(F)[C@@H](O)C[C@@]21C [Halobetasol Propionate] | 21.4
C[C@H]1C[C@H]2[C@@H]3CCC4=CC(=O)C=C[C@]4(C)[C@@]3(F)[C@@H](O)C[C@]2(C)[C@@]1(O)C(=O)CO [Betamethasone] | 6.53 ± 6.4
C[C@@H]1C[C@H]2[C@@H]3C[C@H](F)C4=CC(=O)C=C[C@]4(C)[C@@]3(F)[C@@H](O)C[C@]2(C)[C@@]1(O)C(=O)CO [Flumethasone] | 8.94
CO[C@H]1C(=O)[C@]2(C)[C@@H](OC)C[C@H]3OC[C@@]3(OC(C)=O)[C@H]2[C@H](OC(=O)c2ccccc2)[C@]2(O)C[C@H](OC(=O)[C@H](O)[C@@H](NC(=O)OC(C)(C)C)c3ccccc3)C(C)=C1C2(C)C [Cabazitaxel] | -3.71
C=CCN1CCc2c(cc(O)c(O)c2Br)[C@@H](c2ccccc2)C1 [R(+)-6-Bromo-APB hydrobromide] | -2.95
Cc1ccc(C(=O)NCCCCCC(=O)Nc2ccccc2N)cc1 | -5.76
